According to paper PMC7862700, “An all-to-all approach to the identification of sequence-specific readers for epigenetic DNA modifications on cytosine”:

Tests used:
Experiment in all cases: DAPPL (digital affinity profiling via proximity ligation, sequencing); 10 mM Tris-HCl pH 7.5, 50 mM NaCl, 1 mM DTT, 4% glycerol, room temperature, 30 min; GST-TFs on glutathione beads, 16-mer random dsDNA library, 0.1% formaldehyde crosslink after washing; high values mean tight binding
Conditions in all cases: protein: recombinant; tags: N-terminal GST; dsDNA, one strand shown
[1] = biological target: T1, FLI1 (Homo sapiens, UniProt Q01543 1-452)
T1 sequence: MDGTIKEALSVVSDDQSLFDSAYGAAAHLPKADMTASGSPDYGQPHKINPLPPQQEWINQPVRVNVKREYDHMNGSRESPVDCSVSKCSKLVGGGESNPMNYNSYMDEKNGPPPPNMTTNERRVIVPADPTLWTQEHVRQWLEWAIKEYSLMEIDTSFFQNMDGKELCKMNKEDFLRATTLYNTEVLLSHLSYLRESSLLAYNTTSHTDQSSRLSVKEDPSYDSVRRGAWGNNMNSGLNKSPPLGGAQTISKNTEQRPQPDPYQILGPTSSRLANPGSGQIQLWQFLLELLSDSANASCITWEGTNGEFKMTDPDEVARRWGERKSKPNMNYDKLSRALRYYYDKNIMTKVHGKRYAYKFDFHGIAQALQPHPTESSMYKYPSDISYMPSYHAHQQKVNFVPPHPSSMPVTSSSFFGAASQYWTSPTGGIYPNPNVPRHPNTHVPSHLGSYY
Procedure, shortened: (§1)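 After expression in yeast as GST fusions, human transcription factors were bound to glutathione beads, DNA-barcoded and mixed with a tag-only sample. The pools were incubated with 200 nmole of a 16-mer random double-stranded DNA library in Tris/NaCl/DTT/glycerol buffer (30 min, room temperature), washed and crosslinked with 0.1% formaldehyde. Proximity ligation with BsaI/T4 ligase ran for 1 h at 37 °C, before PCR amplification and sequencing on an Illumina NextSeq500. Binding signal is a hexamer's read frequency for a factor divided by its frequency for the tag-only sample.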

[2] = biological target: T2, ELK1 (Homo sapiens, UniProt P19419 1-428)
T2 sequence: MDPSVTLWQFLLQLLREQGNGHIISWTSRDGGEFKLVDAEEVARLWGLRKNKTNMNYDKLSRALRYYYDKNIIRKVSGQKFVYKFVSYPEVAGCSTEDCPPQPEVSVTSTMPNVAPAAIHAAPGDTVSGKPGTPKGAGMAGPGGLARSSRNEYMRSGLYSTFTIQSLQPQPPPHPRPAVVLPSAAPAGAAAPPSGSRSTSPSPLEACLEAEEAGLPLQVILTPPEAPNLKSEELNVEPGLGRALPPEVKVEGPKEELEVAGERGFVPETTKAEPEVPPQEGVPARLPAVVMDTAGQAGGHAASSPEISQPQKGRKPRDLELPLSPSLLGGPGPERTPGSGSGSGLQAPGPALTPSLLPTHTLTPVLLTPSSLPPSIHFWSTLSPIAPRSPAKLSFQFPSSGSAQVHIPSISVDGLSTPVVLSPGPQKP
Procedure, shortened: as §1

[3] = biological target: T3, GABPA (Homo sapiens, UniProt Q06546 1-454)
T3 sequence: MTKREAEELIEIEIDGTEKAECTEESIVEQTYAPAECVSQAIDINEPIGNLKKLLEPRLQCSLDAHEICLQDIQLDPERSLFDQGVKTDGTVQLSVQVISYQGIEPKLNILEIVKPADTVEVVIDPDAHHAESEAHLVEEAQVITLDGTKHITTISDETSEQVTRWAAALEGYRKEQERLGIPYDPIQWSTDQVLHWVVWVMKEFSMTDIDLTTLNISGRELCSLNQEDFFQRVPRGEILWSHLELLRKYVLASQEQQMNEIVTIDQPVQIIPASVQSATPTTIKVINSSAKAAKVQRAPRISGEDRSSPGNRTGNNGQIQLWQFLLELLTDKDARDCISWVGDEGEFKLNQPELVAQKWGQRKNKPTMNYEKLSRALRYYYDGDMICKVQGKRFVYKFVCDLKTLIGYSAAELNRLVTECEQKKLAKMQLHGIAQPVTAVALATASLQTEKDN
Procedure, shortened: as §1

[4] = biological target: T4, ERG (Homo sapiens, UniProt P11308 1-479)
T4 sequence: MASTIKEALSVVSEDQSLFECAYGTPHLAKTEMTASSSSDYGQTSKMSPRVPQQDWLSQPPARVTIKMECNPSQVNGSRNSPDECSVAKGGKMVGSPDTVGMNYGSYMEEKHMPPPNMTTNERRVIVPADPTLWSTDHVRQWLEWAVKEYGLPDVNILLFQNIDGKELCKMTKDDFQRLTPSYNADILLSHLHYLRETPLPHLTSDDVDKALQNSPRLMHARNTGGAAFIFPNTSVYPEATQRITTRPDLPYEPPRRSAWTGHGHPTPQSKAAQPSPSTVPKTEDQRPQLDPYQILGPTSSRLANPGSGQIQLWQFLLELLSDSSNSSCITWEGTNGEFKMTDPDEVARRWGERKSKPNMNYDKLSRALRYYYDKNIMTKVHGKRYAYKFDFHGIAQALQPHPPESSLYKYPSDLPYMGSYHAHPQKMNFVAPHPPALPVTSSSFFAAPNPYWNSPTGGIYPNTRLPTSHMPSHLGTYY
Procedure, shortened: as §1

[5] = biological target: ELF1 (Homo sapiens, UniProt P32519 1-619)
ELF1, sequence (P32519 whole entry): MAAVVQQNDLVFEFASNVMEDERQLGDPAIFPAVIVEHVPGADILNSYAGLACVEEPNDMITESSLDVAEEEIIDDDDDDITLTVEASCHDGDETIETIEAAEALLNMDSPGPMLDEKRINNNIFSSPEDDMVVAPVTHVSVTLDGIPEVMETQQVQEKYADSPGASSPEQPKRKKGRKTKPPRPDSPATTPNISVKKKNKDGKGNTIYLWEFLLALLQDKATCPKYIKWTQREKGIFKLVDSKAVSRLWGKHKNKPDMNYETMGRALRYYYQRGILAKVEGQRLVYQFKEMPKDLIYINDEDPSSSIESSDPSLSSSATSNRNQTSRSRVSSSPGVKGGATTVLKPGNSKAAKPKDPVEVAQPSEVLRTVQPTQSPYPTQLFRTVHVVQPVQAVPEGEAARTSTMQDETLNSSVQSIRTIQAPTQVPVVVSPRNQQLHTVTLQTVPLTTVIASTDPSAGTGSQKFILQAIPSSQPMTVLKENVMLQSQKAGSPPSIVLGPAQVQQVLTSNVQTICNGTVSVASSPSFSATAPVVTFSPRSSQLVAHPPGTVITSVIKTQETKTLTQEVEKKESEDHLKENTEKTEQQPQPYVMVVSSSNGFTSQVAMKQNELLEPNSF
Procedure, shortened: as §1

[6] = biological target: T5, EHF (Homo sapiens, UniProt Q9NZC4 1-300)
T5 sequence: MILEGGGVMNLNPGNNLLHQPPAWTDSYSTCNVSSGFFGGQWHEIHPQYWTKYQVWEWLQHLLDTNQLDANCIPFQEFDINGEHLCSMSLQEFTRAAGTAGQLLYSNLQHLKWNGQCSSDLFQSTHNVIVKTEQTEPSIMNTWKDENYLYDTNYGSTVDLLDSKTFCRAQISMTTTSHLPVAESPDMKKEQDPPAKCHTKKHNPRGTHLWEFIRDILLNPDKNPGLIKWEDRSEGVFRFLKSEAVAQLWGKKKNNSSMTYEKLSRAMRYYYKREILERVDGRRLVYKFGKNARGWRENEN
Procedure, shortened: as §1

[7] = biological target: SPI1 (Homo sapiens, UniProt P17947 1-270)
Procedure, shortened: as §1

[8] = biological target: SPIB (Homo sapiens, UniProt Q01892 1-262)
SPIB, sequence (Q01892 whole entry): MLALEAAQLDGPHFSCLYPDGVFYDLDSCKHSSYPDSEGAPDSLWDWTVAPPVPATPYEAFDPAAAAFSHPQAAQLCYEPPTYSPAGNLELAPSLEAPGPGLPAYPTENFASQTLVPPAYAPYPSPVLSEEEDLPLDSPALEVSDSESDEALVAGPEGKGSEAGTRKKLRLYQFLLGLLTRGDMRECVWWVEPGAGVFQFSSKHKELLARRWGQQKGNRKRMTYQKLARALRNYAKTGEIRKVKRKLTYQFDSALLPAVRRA
Procedure, shortened: as §1

[9] = biological target: T6, ELK3 (Homo sapiens, UniProt P41970 1-407)
T6 sequence: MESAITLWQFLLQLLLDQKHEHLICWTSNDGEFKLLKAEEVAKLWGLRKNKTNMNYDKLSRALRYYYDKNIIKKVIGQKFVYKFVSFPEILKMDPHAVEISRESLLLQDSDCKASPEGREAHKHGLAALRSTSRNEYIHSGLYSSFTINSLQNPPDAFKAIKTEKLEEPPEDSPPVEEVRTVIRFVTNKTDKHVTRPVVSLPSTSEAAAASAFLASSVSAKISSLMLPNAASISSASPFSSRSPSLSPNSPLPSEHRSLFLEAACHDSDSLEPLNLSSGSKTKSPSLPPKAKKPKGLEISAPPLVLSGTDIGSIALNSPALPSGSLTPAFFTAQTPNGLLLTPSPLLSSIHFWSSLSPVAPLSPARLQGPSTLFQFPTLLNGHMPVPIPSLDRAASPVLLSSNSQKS
Procedure, shortened: as §1

Sequence	binding signal [1]	binding signal [2]	binding signal [3]	binding signal [4]	binding signal [5]	binding signal [6]	binding signal [7]	binding signal [8]	binding signal [9]
GTCTCA	1.34 fold enrichment (6-mer frequency, TF over GST control)	1.32 fold enrichment (6-mer frequency, TF over GST control)	1.35 fold enrichment (6-mer frequency, TF over GST control)	1.36 fold enrichment (6-mer frequency, TF over GST control)	1.41 fold enrichment (6-mer frequency, TF over GST control)	1.32 fold enrichment (6-mer frequency, TF over GST control)	1.39 fold enrichment (6-mer frequency, TF over GST control)	1.41 fold enrichment (6-mer frequency, TF over GST control)	1.32 fold enrichment (6-mer frequency, TF over GST control)
ATTCCG	1.84 fold enrichment (6-mer frequency, TF over GST control)	1.84 fold enrichment (6-mer frequency, TF over GST control)	1.65 fold enrichment (6-mer frequency, TF over GST control)	1.82 fold enrichment (6-mer frequency, TF over GST control)	1.61 fold enrichment (6-mer frequency, TF over GST control)	1.86 fold enrichment (6-mer frequency, TF over GST control)	1.69 fold enrichment (6-mer frequency, TF over GST control)	1.78 fold enrichment (6-mer frequency, TF over GST control)	1.78 fold enrichment (6-mer frequency, TF over GST control)
CCCCAT	1.37 fold enrichment (6-mer frequency, TF over GST control)	1.24 fold enrichment (6-mer frequency, TF over GST control)	1.26 fold enrichment (6-mer frequency, TF over GST control)	1.34 fold enrichment (6-mer frequency, TF over GST control)	1.31 fold enrichment (6-mer frequency, TF over GST control)	1.27 fold enrichment (6-mer frequency, TF over GST control)	1.46 fold enrichment (6-mer frequency, TF over GST control)	1.18 fold enrichment (6-mer frequency, TF over GST control)	1.2 fold enrichment (6-mer frequency, TF over GST control)
ATACCC	1.18 fold enrichment (6-mer frequency, TF over GST control)	1.17 fold enrichment (6-mer frequency, TF over GST control)	1.19 fold enrichment (6-mer frequency, TF over GST control)	1.19 fold enrichment (6-mer frequency, TF over GST control)	1.2 fold enrichment (6-mer frequency, TF over GST control)	1.21 fold enrichment (6-mer frequency, TF over GST control)	1.13 fold enrichment (6-mer frequency, TF over GST control)	1.14 fold enrichment (6-mer frequency, TF over GST control)	1.13 fold enrichment (6-mer frequency, TF over GST control)
AAACCT	1.15 fold enrichment (6-mer frequency, TF over GST control)	1.01 fold enrichment (6-mer frequency, TF over GST control)	1.17 fold enrichment (6-mer frequency, TF over GST control)	1.12 fold enrichment (6-mer frequency, TF over GST control)	1.19 fold enrichment (6-mer frequency, TF over GST control)	1.16 fold enrichment (6-mer frequency, TF over GST control)	1.18 fold enrichment (6-mer frequency, TF over GST control)	1.11 fold enrichment (6-mer frequency, TF over GST control)	1.15 fold enrichment (6-mer frequency, TF over GST control)
TCCCCC	1.59 fold enrichment (6-mer frequency, TF over GST control)	1.54 fold enrichment (6-mer frequency, TF over GST control)	1.44 fold enrichment (6-mer frequency, TF over GST control)	1.48 fold enrichment (6-mer frequency, TF over GST control)	1.58 fold enrichment (6-mer frequency, TF over GST control)	1.52 fold enrichment (6-mer frequency, TF over GST control)	1.46 fold enrichment (6-mer frequency, TF over GST control)	1.53 fold enrichment (6-mer frequency, TF over GST control)	1.27 fold enrichment (6-mer frequency, TF over GST control)
TCATTT	1.36 fold enrichment (6-mer frequency, TF over GST control)	1.33 fold enrichment (6-mer frequency, TF over GST control)	1.19 fold enrichment (6-mer frequency, TF over GST control)	1.35 fold enrichment (6-mer frequency, TF over GST control)	1.25 fold enrichment (6-mer frequency, TF over GST control)	1.36 fold enrichment (6-mer frequency, TF over GST control)	1.5 fold enrichment (6-mer frequency, TF over GST control)	1.34 fold enrichment (6-mer frequency, TF over GST control)	1.16 fold enrichment (6-mer frequency, TF over GST control)
CTTTCC	2.05 fold enrichment (6-mer frequency, TF over GST control)	1.9 fold enrichment (6-mer frequency, TF over GST control)	1.83 fold enrichment (6-mer frequency, TF over GST control)	2.04 fold enrichment (6-mer frequency, TF over GST control)	1.89 fold enrichment (6-mer frequency, TF over GST control)	2.05 fold enrichment (6-mer frequency, TF over GST control)	1.84 fold enrichment (6-mer frequency, TF over GST control)	2.18 fold enrichment (6-mer frequency, TF over GST control)	2.1 fold enrichment (6-mer frequency, TF over GST control)
